Compound activity deposited in PubChem by National Center for Advancing Translational Sciences (NCATS).
DRD3 agonist: qHTS of D3 Dopamine Receptor Agonist: qHTS. D3R DiscoveRx beta-arrestin cells, luminescence, 90 min. max activation, %. 410,000 compounds, 0.58% hits. D(3) dopamine receptor (Homo sapiens), P35462; in the data active means max activation above about 30%; further: 0% is about no effect
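Agonist-mode cell screen: cells plated at 1500/well and incubated overnight at 37 °C, then exposed to library compounds for 90 min at 37 °C. Detection reagent was added for 30–60 min at room temperature, and luminescence was read.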
DRD3 antagonist: qHTS of D3 Dopamine Receptor Antagonist: qHTS; D(3) dopamine receptor (Homo sapiens), P35462; D3R cells, DiscoveRx beta-arrestin luminescence, antagonist mode; active compounds read low; max response, negative = inhibition, %; 360,000 compounds, 2.5% hits; in the data active means max response below about -50%; inconclusive means no clear call, values can overlap the other calls; further: on the % scale 0 is the no-effect control and ±100 the full control effect
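Cells plated overnight at 1500 cells/well, then exposed to library compounds with dopamine controls for 90 minutes at 37 degrees C. DiscoveRx reagent added for 30–60 minutes at room temperature; luminescence read, quantitative HTS format.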
PI4K2A block: qHTS for small molecular inhibitors of PI4K2A. AID 1346378, 2018. purified PI4K2A, ADP-Glo luminescence, 1 h; active compounds read low. 420,000 compounds, 0.13% hits. activity change, negative = inhibition, % at 76.9 µM; in the data active means activity change below about -50%; inconclusive means mostly about -30% to -49%;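 further: -100% = wells without enzyme as full effect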
Target sequence (Q9BTU6 whole entry, looked up): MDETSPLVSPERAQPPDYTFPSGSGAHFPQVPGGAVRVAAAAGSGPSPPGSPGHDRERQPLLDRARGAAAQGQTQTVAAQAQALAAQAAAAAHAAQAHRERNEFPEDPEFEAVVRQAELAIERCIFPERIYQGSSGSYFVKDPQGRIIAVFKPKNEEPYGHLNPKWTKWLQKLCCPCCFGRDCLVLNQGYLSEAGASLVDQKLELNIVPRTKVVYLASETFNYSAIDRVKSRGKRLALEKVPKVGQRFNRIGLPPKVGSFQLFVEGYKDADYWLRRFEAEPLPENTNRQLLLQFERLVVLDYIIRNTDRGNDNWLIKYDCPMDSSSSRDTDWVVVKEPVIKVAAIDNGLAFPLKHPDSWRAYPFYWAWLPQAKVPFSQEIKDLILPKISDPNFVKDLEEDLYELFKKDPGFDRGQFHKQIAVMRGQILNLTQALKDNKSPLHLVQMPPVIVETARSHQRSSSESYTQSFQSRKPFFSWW
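Compounds are screened against recombinant PI4K2A using PI as substrate and ATP, the latter dispensed at 300 microM. Reactions run one hour at ambient temperature before ADP-Glo detection; full inhibition defined by wells lacking enzyme.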
LDHA block: qHTS assay for inhibitors of human lactate dehydrogenase; 480,000 compounds, 0.15% hits; purified LDHA, NADH/diaphorase-resazurin fluorescence; active compounds read low; L-lactate dehydrogenase A chain (Homo sapiens), P00338; AID 1347041, 2019; activity change, % (values are at about 110 or 230 µM); in the data active means activity change below about -30%; inconclusive means mostly about -25% to -30%;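 further: plate controls were DMSO wells for no effect and wells without enzyme for full effect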
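Enzyme activity of human lactate dehydrogenase 5 (2 nM; 0.06 mM NADH, 0.2 mM pyruvate, 5 min, RT) is measured via a resazurin/diaphorase fluorescence readout of residual NADH.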
PI5P4Ka inh: qHTS for Inhibitors of phosphatidylinositol 5-phosphate 4-kinase (PI5P4K); max response, %; PI5P4Kalpha enzyme, ADP-Glo luminescence, 60 min; active compounds read low; AID 652105, 2013; 330,000 compounds, 1.2% hits; active means max response of -50% or lower; inconclusive means between -30% and -50%; inactive means -30% or higher; further: value at the top dose of about 77 µM; on the % scale 0 is the no-effect control and ±100 the full control effect
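Controls without substrate or without enzyme flank wells where PI5P4Kalpha converts substrate using 5 microM ATP (final). Incubation lasts 60 minutes at room temperature; ADP formed is read by ADP-Glo luminescence.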
Active calls of the source: *; ? = inconclusive; · = no result shown; ! = not active in a repeat. Compounds with a hit are over-represented: about 3.3% of the library has one in this group of screens.

SMILES | DRD3 agonist | DRD3 antagonist | PI4K2A block | LDHA block | PI5P4Ka inh
Cc1cc(C)c(-n2ccc(C=O)c2)c(C)c1 | · | · | · | 8.5 | ·
CC1CCN(S(=O)(=O)c2ccc(NC(=O)CN3CCN(C)CC3)cc2)CC1 | -12.6 | -23.1 | 11.7 | -40.9* | ·
CC1(OC(=O)c2cccs2)C(=O)C=C2C=C3CCCN3C=C2C1=O (stereo not given) | 3.0 | -1.7 | ? | 1.7 | -59.6*
c1ccc(-c2ccccc2OCCCCN2CCCCCC2)cc1 | -2.6 | -86.1* | -2.0 | -7.2 | -7.7
Cc1[nH]n(-c2ccccc2)c(=S)c1C=Nc1cccc([N+](=O)[O-])c1 | -5.3 | -99.5* | -16.0 | -4.2 | -105.1*
Cc1cccc(NC(=O)CN2C(=O)/C(=C3\SC(=S)N(CC4CCCO4)C3=O)c3ccccc32)c1 (stereo not given) | 0.7 | 5.0 | -3.2 | -0.6 | 0.3
CCCCCCCc1c(C(=O)O)cc(C)cc1C(=O)O | · | · | · | -0.7 | ·
COc1ccc(C(CNC(=O)c2cccc(NS(=O)(=O)c3ccc(C)c(F)c3)c2)N(C)C)cc1 (stereo not given) | -23.3 | -58.5* | 1.2 | -7.9 | -1.8
N#CC(=Cc1ccc(O)cc1)C(N)=C(C#N)C#N | -20.1 | 0.0 | -7.1 | -5.7 | -69.5*
Cn1nnc(NC(=S)NC(=O)c2cc3ccccc3o2)n1 | -16.7 | -2.1 | -0.8 | -1.8 | -16.0
Cc1ccc(OCCn2ccnc2)c(C)c1 | -3.2 | -21.2 | 3.6 | -2.2 | -7.5
Cc1csc(NCC(=O)c2c(C)[nH]c3ccccc23)n1 | · | · | · | -7.9 | ·
O=C(Nc1ccc(Cl)cc1)Nc1ccc(Cc2ccncc2)cc1 | · | · | · | 3.8 | ·
Cc1cc(C)cc(OCC(O)CN2CCC(CN3C(=O)c4cccc5cccc(c45)C3=O)CC2)c1 (stereo not given) | -14.7 | -67.8* | -2.3 | -3.0 | -4.0
N#CC1=C(Nc2ccccc2Cl)SC2(CCCC2)NC1=O | 3.6 | -1.8 | -4.1 | -8.9 | -51.0*
COc1ccc(C(CNC(=O)c2oc3ccc(Br)cc3c2C)N2CCCCC2)cc1 (stereo not given) | -15.4 | -75.7* | 2.5 | -6.1 | 4.3
COC(=O)c1nc(NC(=O)c2ccc(Cl)cc2Cl)n[nH]1 | · | · | · | -5.7 | ·
O=C(c1cccnc1)N1C2CCC1CC(O)(c1ccc(F)cc1)C2 (stereo not given) | -27.8 | -57.0* | 1.2 | 0.7 | ·
CCN(CC(=O)Nc1ccc(NC(C)=O)cc1)CC(=O)Nc1ccc(Cl)c(Cl)c1 | -26.2 | -59.5* | -2.9 | -45.2* | -3.3
CCc1nc2c(OCCC3CCCCC3)cccn2c1N(C)C(=O)c1ccncc1 | 2.4 | 21.5 | 0.4 | -2.9 | -2.9
Cc1cc2nc(-c3ccc(SCc4ccccc4C#N)nc3)[nH]c2cc1C | 20.4 | 19.3 | -1.6 | 0.5 | ·
NC(=O)C[n+]1cccc(C(=O)Nc2ccccc2)c1 | 0.3 | -67.3* | -1.1 | ? | 2.3
C=CCn1c(CSc2ccccc2[N+](=O)[O-])n[nH]c1=S | 6.4 | 8.9 | -9.9 | 6.8 | -74.4*
CN1CCN(Cc2nc(Cc3ccccc3)no2)CC1c1ccccc1 (stereo not given) | -5.7 | 3.1 | -4.8 | 1.5 | 17.6
COc1cc(/C=C/c2ccc3cccc(OC)c3n2)c(OC(C)=O)c([N+](=O)[O-])c1 | -8.9 | -53.0* | -4.8 | 0.3 | ·
SMILES | DRD3 agonist | DRD3 antagonist | PI4K2A block | LDHA block | PI5P4Ka inh
CCc1nc2ccccc2c(C)c1C(=O)O | · | · | · | 3.4 | ·
COc1cc(C2NC(=O)C(C#N)=C(S)N2c2ccc(C)cc2)ccc1OC(C)C (stereo not given) | -0.9 | -68.2* | -17.1 | -6.3 | -14.9
COC(=O)C1=C(C)N(c2ccc(F)cc2)C(=O)CC1C(=O)Nc1ccc(C(C)=O)cc1 (stereo not given) | · | · | · | 3.5 | ·
CCOC(=O)Cn1cc(CN2C(C(=O)OC)CN(C3CC3)CCS2(=O)=O)nn1 (stereo not given) | · | · | -8.6 | · | ·
Cc1ccc(NC(=O)CCN2CCC(Cc3ccccc3)CC2)cc1 | -17.3 | -53.2* | 4.5 | -4.1 | 7.5
COc1ccc(OC)c(C(C)NC(=O)c2ccc(Br)cc2)c1 (stereo not given) | 3.3 | 5.2 | 5.8 | -6.3 | -8.7
Cc1cccn2c(=O)c3cc(C(=O)NCCN4CCOCC4)c(=N)n(CCCN4CCOCC4)c3nc12 | -5.6 | -23.0 | -10.9 | -2.7 | -10.1
Cc1ccc(C(=O)Oc2ccccc2N2C(=O)C3CCC(C)CC3C2=O)cc1 (stereo not given) | 7.7 | 37.1 | 9.0 | 0.0 | 0.2
C[C@H]1O[C@@H](n2c3ccc(Cl)cc3c3ccc4c5cc(Cl)ccc5[nH]c4c32)[C@H](O)[C@H](O)[C@H]1O | · | · | -1.5 | · | ·
COc1ccc2nc(SCC(=O)N3N=C(c4ccc(C)o4)CC3c3ccco3)[nH]c2c1 (stereo not given) | · | · | · | -2.3 | ·
C/C(=C\c1ccco1)CN1CCN(Cc2ccc(C)o2)C(CCO)C1 (stereo not given) | -16.1 | -69.6* | -0.1 | -7.1 | -8.4
NC(=O)CC(NC(=O)Cc1cccc2ccccc12)c1ccc(NC2CC3CCC2C3)c([N+](=O)[O-])c1 (stereo not given) | -23.4 | -64.7* | 2.7 | -7.0 | -5.2
O=S(=O)(c1ccc(F)cc1)N1CCC(N2CCCCCC2)CC1 | -6.6 | -50.1* | 15.1 | -22.1 | -1.3
NC(=O)CC(NC(=O)Cc1cccc2ccccc12)c1ccc(NCCOc2ccccc2)c([N+](=O)[O-])c1 (stereo not given) | -30.9 | -80.1* | -13.3 | -12.5 | 3.0
O=C(CSc1ccc2nnc(-c3ccncc3)n2n1)Nc1ccc2c(c1)OCO2 | -1.9 | 19.6 | 0.0 | 4.5 | -1.6
CC1Cc2ccccc2N1S(=O)(=O)c1c(F)cc(F)cc1Br (stereo not given) | · | · | · | -1.5 | ·
C/C=C(/C)C(=O)OC(C)(C)[C@@H]1Cc2c(ccc3ccc(=O)oc23)O1 | -106.4 | -154.4* | 5.7 | -6.6 | -2.3
COc1ccc(NC(=O)c2ccc(CN3CCc4ccccc4C3)cc2)c(OC)c1 | -29.4 | -100.8* | -0.5 | 1.2 | -23.3
CCCS(=O)(=O)N1CCCC(C(=O)NCCCN2CCN(c3cccc(Cl)c3)CC2)C1 (stereo not given) | 0.3 | -25.2 | -5.1 | -2.6 | 6.7
NNCCc1ccccc1 | -20.6 | -112.7* | 2.3 | -11.4 | 1.9
COCCNC(=S)Nc1cc(OC)c(OC)cc1C#N | -2.6 | -50.8* | 0.9 | -11.7 | -5.4
O=C(NCCN1CCCC1)c1ccc(Cl)cc1 | -11.1 | -98.4* | -2.7 | 1.4 | 0.0
CC(=O)Oc1ccc2c(c1)CC[C@@H]1[C@@H]2CC[C@]2(C)[C@@H](O)CC[C@@H]12 | 4.3 | · | -0.9 | · | ·
CSc1ccc(/C=N/NC(=O)c2ccc(C)c(C)c2)cc1 | -1.8 | -13.5 | 1.5 | -48.4* | -6.7
COc1ccc(/C=N/Nc2cc(C)nc(N3CCOCC3)n2)cc1 | 32.0* | 22.9 | 3.8 | -1.8 | 9.7
SMILES | DRD3 agonist | DRD3 antagonist | PI4K2A block | LDHA block | PI5P4Ka inh
O=C(C[n+]1ccc(Cl)c2ccc(Cl)cc21)c1ccc(F)cc1 | · | · | · | -1.9 | ·
COc1ccc(CCn2c(N)cc(=O)[nH]c2=S)cc1OC | -2.3 | -1.6 | -3.2 | 1.3 | -7.2
COc1ccc(NC(=O)/C(C#N)=C\c2ccc(Br)o2)cc1 | -0.4 | -23.5 | -11.9 | 1.3 | -82.5*
Cc1ccc2c(CCNC(=O)c3cnccn3)c[nH]c2c1 | · | · | · | 1.3 | ·
COCCOc1cc(NCc2ccccc2)c2ncn(C(C)C)c2c1 | -14.7 | -70.6* | -14.6 | 18.0 | -5.0
O=C1NC(=O)/C(=C/c2ccc(-c3cc(C(=O)O)ccc3Cl)o2)S1 | -5.4 | -10.1 | -2.3 | -5.8 | -81.9*
